Laboratory results published in the supplement of paper PMC6555819.

Assays:
Experiment in all cases: PBM binding z-score (relative to random genomic background probes); higher = stronger binding; sequences stand for … in GC…GCGATTGACAGCGTAGAATGAAGG
[1] = system: RARb homodimer (NR concentration 270 nM)
Outline: (§1)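 Ligand-free nuclear receptor dimers were applied to custom Agilent 4×180K protein-binding microarrays whose double-stranded probes carried direct-repeat seeds, single-nucleotide variants, half-site ablations and random human genomic background sequences in 34-nt variable regions. Incubation lasted 1 h. Binding z-scores were computed against the random background probes from regression-normalized fluorescence.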

[2] = system: RARg:RXRa (NR concentration 270 nM, RXRa partner concentration 90 nM)
Outline: as §1

[3] = system: RARg homodimer (NR concentration 270 nM)
Outline: as §1

[4] = system: RXRa DBDmut IVT, anti-RXR (DBD mutation: RXRa K156A/R161A, NR concentration 90 nM)
Outline: as §1

[5] = system: RXRa homodimer (NR concentration 180 nM)
Outline: as §1

[6] = system: THRa:RXRa (NR concentration 90 nM, RXRa partner concentration 90 nM)
Outline: as §1

[7] = system: THRa homodimer (NR concentration 90 nM)
Outline: as §1

[8] = system: VDR homodimer (NR concentration 270 nM)
Outline: as §1

Sequence	PBM binding z-score [1]	PBM binding z-score [2]	PBM binding z-score [3]	PBM binding z-score [4]	PBM binding z-score [5]	PBM binding z-score [6]	PBM binding z-score [7]	PBM binding z-score [8]
CAAACTAGTTCAAAGGTCAAAGTCGAGCCAACCA	4.9	7.49	6.13	3.58	9.59	4.16	1.06	3.89
CCTAGTTGGTCAGAAGGTCACACACCGGATATGA	4.46	4.85	4.38	0.926	4.4	3.12	1.59	2.21
ATCTCTAGGTAGAGTTCAGTGAAAGATCGATAGA	1.89	1.61	1.55	2.18	1.3	0.946	-0.259	3.41
CCGACTGGGGCCGAAAGGTTACCATACCATCCGG	2.41	2.18	1.28	-0.679	2.15	1.14	-0.247	-0.349
CCAAGTTGGTCAGGAGGTCACACACCGGATATGA	4.38	5.05	4.59	1.39	4.6	3.5	1.96	2.65
ATACGTAGGTTAGCTGGGGTCATTCAGACTAGGC	3.71	4.03	3.01	1.65	5.42	4.9	2.74	4.13
CCGACTGGGGCATAAGGTTAGCATAAGCCAGCCC	1.26	0.672	0.69	-0.721	0.224	1.01	0.298	-0.543
CCGACTGGGGCAAGGTTACCGTAACGCACAGCCA	1.39	1.08	1.28	-0.694	1.04	1.22	0.42	-0.25
ACGATTAGTTGACTTAGGGCAACCGATACGACGC	0.941	0.65	0.654	0.0967	0.512	1.43	0.264	-0.201
GCTAGTTGGTCAGTTAAAGGTCACACACCGGTCG	5.09	5.56	4.82	0.773	5.12	3.53	2.36	2.33
GCTTGTAGATCAAAGTTAAGAAAGACTAAGCTAA	-0.8	-0.501	-0.292	-0.0516	-0.495	-0.445	-1.4	-0.623
GCTATTAGTCGAAAGGGCAACCGAATGATTCTCG	2.08	1.09	1.5	0.643	0.86	0.548	-0.36	0.289
TAGCCTAGGTCAAGGGCCAGTATACCACGCGAAC	3.4	4.09	4.75	0.34	3.58	2.78	0.832	0.272
CAAACTAGGTCAAGAGGTCAAAGTACGCTTCCCG	5.69	8.23	7.27	3.15	8.07	4.23	2.61	4.76
AGCGAAAGGTCGTGAGGTGAGTATACAGAAAGGC	3.19	4.63	3.87	0.985	5.33	3.46	1.27	0.74
CGAACTAGGTCATTGACGGGACAGTGAATAGTAA	2.6	4.41	4.35	2.41	2.61	2.63	0.664	0.927
GCGACTGGGGCAAAACAGGTTACCATAAGGTTGG	1.31	0.535	0.627	-0.186	0.658	2.3	0.0603	-0.526
ATCTCTAGGTAAAATTTCAGTGAATCCCGAGGAT	-0.0962	0.558	0.537	0.113	0.367	0.328	0.331	-0.51
ACTATTTGGTCAGCTGAGGTCACACACAATTCGG	4.69	4.24	4.48	2.02	4.4	5.09	5.11	3.67
GCGACTGGGGCAAAGTAGGTTACCATAAGGTTGG	1.42	0.662	0.576	-0.138	0.504	2.09	0.208	0.042
TCGAGTAGGTTAGGGGTATTCAGAATGGCGTCGA	0.614	0.141	-0.12	0.297	0.649	0.317	0.194	0.305
TGAATGAGGTTAAAGTTCAGGGAACGTGGCGTCG	3.35	4.76	2.66	1.93	6.97	3.63	0.772	2.62
TCGAGTAGGTTAGGGGCATTCAGAATGGCGTCGA	0.976	0.269	0.406	0.45	0.658	0.87	0.0711	0.98
GCTTACGGGTCAAACGTTATAGCATGAATAGAAT	2.24	4.8	4.42	2.47	5.6	2.24	-0.707	1.11
TCATAAAGGTAAACAGGTGAAAGTCCGTAAGTTA	1.37	1.34	0.882	1.53	1.74	1.22	0.368	0.647
TCTTTTAGATCAAGCAGGTTAAGAAAGCCTGAGT	0.0271	0.216	0.212	1.19	0.49	0.401	-0.436	0.0126

Sequence	PBM binding z-score [1]	PBM binding z-score [2]	PBM binding z-score [3]	PBM binding z-score [4]	PBM binding z-score [5]	PBM binding z-score [6]	PBM binding z-score [7]	PBM binding z-score [8]
TCATATAGGTAACACAGGTGAAAGTCGGCATCTA	1.12	1.13	0.999	1.73	1.55	1.36	0.518	0.493
AATAGAGGGTCACTAGGCCAGAGTAGGTACGAAT	3.01	4.11	4.52	1.93	4.2	1.99	0.353	1.1
GGAACGAGGGCAAGTTGATCGCAGAGTTTGATGG	1.5	1.49	1.89	2.28	0.723	1.2	-0.251	1.58
GTACCAAGGTGACTAGGTCGTTGATGAGTAGGCG	0.945	0.955	0.808	-0.648	0.837	1.87	0.333	0.099
TCATATAGGTAAACAGGTAAAAGTCCGTAAGTTA	0.493	0.41	0.406	1.53	0.676	0.697	0.445	0.448
TCTGCTAGCTCAGTTGGTCAGCTAACGAGCTGCC	-1.04	-0.955	-0.903	-0.192	-1.34	-1.6	-1.25	-1.56
AGAATGAGGTTTCCAAAGATCAGGGAAACGCTTG	-0.579	-0.0652	-0.103	-0.247	0.124	-0.118	-0.311	-0.385
ACTATTCGTTGACTTAGGGCAACCGATACGACGC	0.887	0.792	0.996	0.445	0.633	0.912	0.963	0.261
AGAATGTGGTTATACGTAGATCAGGGAAGAAAGT	0.494	0.184	0.305	0.187	-0.0859	0.207	0.0442	-0.179
TCTATTCGTTGATTAGGGCAACCGAAACAGCGGA	0.244	0.485	0.548	0.758	0.477	0.404	0.073	-0.134
GATACAGGGTCAAGGCCCGAGTACGCGTATTGAT	3.19	5.42	5	2.42	5.69	3.47	0.807	2.35
AGTCAAAGTTCACTAGTTAACGTAAGATTCAGCT	3.6	4.87	5.57	4.26	3.7	1.45	-0.514	4.04
ATCGAAAGGTCGACGAGGTGCGTATACACCGTTT	2.58	3.76	3.9	0.716	4	2.46	-0.328	0.77
ATTTCTAGGTAACAAGTTCAGTGAAAGAGAGGAC	2.14	1.75	1.66	1.44	1.12	1.83	1.35	3.04
TCTCGGAGGACACGAAGGTCAGAGATTTCCAGAG	3.84	3.05	4.12	0.78	1.99	2.92	1.1	1.7
GCTTACGGGTCAAAGGTTGTAGCATGAATAGAAT	2.84	5.74	4.09	2.43	8.07	3.2	0.00313	0.93
ACTAGCAGGCCAAGATTGGGTCACTCAAACAAAG	1.97	1.63	1.37	-0.534	0.621	1.84	0.533	0.0162
CCTACTGGGCCAAAGTCATTGATCAGTCAAAGCA	-0.0618	-0.124	-0.109	-0.332	-0.525	-0.226	-0.645	-0.635
AGAATGAAGTTACCAAAGATCAGGGAAACGCTTG	-0.995	0.125	0.206	-0.628	0.402	-0.228	-1.02	-0.257
GCGACTGGGGCAAAGCAGGTTACCATAAGGTTGG	1.15	0.472	0.712	-0.374	0.33	2.84	0.0306	-0.59
ATACCAAGGTGTTCGTGAGGTCGTTGATACTAAC	1.53	0.824	0.278	0.712	0.997	2.96	2.38	2.98
ATATGTAGATTACATCCGGGTCATTCAGGCTATG	2.23	1.66	1.21	1.02	2.2	3.14	2.27	2.43
ATCTCTAGGTAACAAGCTCAGTGAAAGAGAGGAC	0.444	0.352	0.494	-0.305	0.272	1	0.56	-0.048
ATCTCTACGTAAAAGTTCAGTGAATCCCGAGGAT	2.42	1.57	2	0.755	0.831	0.591	0.154	1.5
GTATCAAGGTGAATAGGTCGTTGATGAGTAGGCG	1.83	2.77	1.78	0.056	1.81	2.29	0.898	0.555
ACAGACATGTGAGTGAAGGTAACTCAGCTGGACG	-0.584	0.0591	0.117	-0.191	0.317	-0.00314	-0.488	-0.512
